Results filed as inconclusive are left out. A number with no mark means an inactive call. Activity calls are given as the source filed them. The call rests on the fitted dose curve; in most records, active means well fitted cell-killing curve with a large enough effect; inconclusive means small, poorly fitted or top-dose-only effect; inactive means no such curve, though single readings can be large or run the other way.
Experiment: Quantitative High-Throughput drug screen in 47 multiple myeloma cell lines against the NCATS MIPE library collection: JIM3_ECACC cell viability assay (AID 1918963; further: nearly all actives have a fitted effect of over 35% in size)
Details: JIM3 myeloma viability, CellTiter-Glo ATP, 48 h; series mostly up to 45.8 µM
Source text: PI: Beverly A. Mock Ph.D.
Laboratory of Cancer Biology and Genetics,
Center for Cancer Research, National Cancer Institute,
National Institute of Health, Bethesda, Maryland
Drug resistance and disease progression are common in multiple myeloma (MM) patients, underscoring the need for new therapeutic combinations. […] We hypothesized that effective combinations would reduce MYC expression and enhance p16 activity. […] These preclinical data identify potentially useful drug combinations for evaluation in drug-resistant MM and reveal potential mechanisms of combined drug sensitivity.
Described herein is the primary MIPE qHTS used to cherrypick compounds. Validated compounds were then further tested for potential synergistic activiy.
[1] Peat TJ, Gaikwad SM, Dubois W, Gyabaah-Kessie N, Zhang S, Gorjifard S, Phyo Z, Andres M, Hughitt VK, Simpson RM, Miller MA, Girvin AT, Taylor A, Williams D, D'Antonio N, Zhang Y, Rajagopalan A, Flietner E, Wilson K, Zhang X, Shinn P, Klumpp-Thomas C, McKnight C, Itkin Z, Chen L, Kazandijian D, Zhang J, Michalowski AM, Simmons JK, Keats J, Thomas CJ, Mock BA. Drug combinations identified by high-throughput screening promote cell cycle transition and upregulate Smad pathways in myeloma. Cancer Lett. 2023 Aug 1;568:216284. doi: 10.1016/j.canlet.2023.216284. Epub 2023 Jun 24. PMID: 37356470; PMCID: PMC10408729.
SEQUENCE No. (e.g., 1, 2, 3, etc.); […] (e.g., Cells, Incubation, Reagent, etc.); VALUE and DESCRIPTION.
1; Cells; 5 uL; white, solid bottom 1536-well Greiner assay plate.
2; Compounds; 23 nL; Kalypsis pin tool (Wako USA) equipped with a 1536-well pin head to transfer to the assay plates.
3; Incubation; 48 hours; 37C incubation.
4; Reagent;5uL; CellTiter Glo (Promega).
5; Detector; 425V; Luminescence; Viewlux PerkinElmer.
NOTES (numbers refer to Sequence numbers above)
1. The cell-based screening methods employed in this study were like those previously published. Briefly, the corresponding myeloma cell lines were screened in 1,536-well plates with 500 cells, 5-uL per well for inhibition of cell viability (assessed by measuring ATP levels with CellTiterGlo).
2. NCATS MIPE 4.0 library of approved and investigational drugs were added using the Kalypsis pin tool. Wells treated with DMSO only for 100% viability and media only wells for 0% viability were used as controls.
3. The assay plates were covered and incubated for 48 hours in a 37C, 5% CO2 incubator with controlled humidity.
4. After 48 hours, CellTilter-GloTM luminescent substrate mix (Promega) reagent was added to the assay plate and plates we incubated for 5 min at room temperature.
5. Signal was measured as median relative luminescence units on a ViewLux (PerkinElmer) multiplate reader.
[1] Heske CM, Davis MI, Baumgart JT, Wilson K, Gormally MV, Chen L, Zhang X, Ceribelli M, Duveau DY, Guha R, Ferrer M, Arnaldez FI, Ji J, Tran HL, Zhang Y, Mendoza A, Helman LJ, Thomas CJ. Matrix Screen Identifies Synergistic Combination of PARP Inhibitors and Nicotinamide Phosphoribosyltransferase (NAMPT) Inhibitors in Ewing Sarcoma. Clin Cancer Res. 2017 Dec 1;23(23):7301-7311. doi: 10.1158/1078-0432.CCR-17-1121. Epub 2017 Sep 12. PMID: 28899971; PMCID: PMC6636827.
Potency means the concentration at half of the fitted maximal effect.

SMILES	Potency	viability, percent of control
COC(=O)C[C@](O)(CCCC(C)(C)O)C(=O)O[C@@H]1C(OC)=C[C@]23CCCN2CCc2cc4c(cc2[C@H]13)OCO4	inactive	–
COc1cc2nccc(Oc3ccc(NC(=O)C4(C(=O)Nc5ccc(F)cc5)CC4)cc3)c2cc1OC	14.8 µM (active)	–
CC(C)c1cc(C(=O)N2Cc3ccc(CN4CCN(C)CC4)cc3C2)c(O)cc1O	0.187 µM (active)	–
C[C@]12CC[C@H](O)CC1=CCC1C2CC[C@]2(C)C(n3cnc4ccccc43)=CCC12 (stereo not given in full)	inactive	–
CC(NCc1ccc2c(c1)nc(NC(=O)c1ccc(-c3cn[nH]c3)s1)n2CC(C)(C)O)C(C)(C)C (stereo not given)	0.209 µM (active)	–
CC(C)c1cc(-c2n[nH]c(=O)n2-c2ccc3c(ccn3C)c2)c(O)cc1O	0.0264 µM (active)	–
CCS(=O)(=O)c1cccc(-c2cc(C(=O)NC3CCN(C)CC3)c(C)c3[nH]c4ncc(C)cc4c23)c1	0.935 µM (active)	–
c1cc(-c2cnn3cc(-c4ccc(OCCN5CCCCC5)cc4)cnc23)ccn1	3.72 µM (active)	–
COc1ccc2c(c1)CC[C@@H](CN(C)CC(=O)O)[C@H]2c1ccccc1	1.66 µM (active)	–
COc1cc(OC2CCN(C)CC2)ccc1Nc1ncc2c(n1)n(C1CCCC1)c(=O)n2C	11.8 µM (active)	–
CCCCOc1c(C(=O)c2c(F)cc(C)cc2F)cnc2n[nH]cc12	8.33 µM (active)	–
Cc1ccc2nc(NC(=O)CSc3nc4c(c(=O)n3-c3ccccc3)SCC4)sc2c1	18.7 µM (active)	–
NC(=O)c1cccc2cn(-c3ccc([C@@H]4CCCNC4)cc3)nc12	inactive	–
O=C(C=Cc1cccc(S(=O)(=O)Nc2ccccc2)c1)NO	5.4 µM (active)	–
COc1ccc(CC2c3cc(OC)c(OC)cc3CC[N+]2(C)CCC(=O)OCCCCCOC(=O)CC[N+]2(C)CCc3cc(OC)c(OC)cc3C2Cc2ccc(OC)c(OC)c2)cc1OC (stereo not given)	–	105% [at 5.15 µM]
O=C(O)CO.[NH2-].[NH2-].[Pt+2]	inactive	–
Cc1cc(N2CCOCC2)cc2[nH]c(-c3c(NC[C@@H](O)c4cccc(Cl)c4)cc[nH]c3=O)nc12	0.132 µM (active)	–
CN(C1CCc2c(c3ccccc3n2CC(=O)O)C1)S(=O)(=O)c1ccc(F)cc1 (stereo not given)	inactive	–
O=C(C=Cc1cccnc1)NCCCCC1CCN(C(=O)c2ccccc2)CC1	0.001 µM (active)	–
Cc1cc(Nc2cc(N3CCN(C)CC3)nc(Sc3ccc(NC(=O)C4CC4)cc3)n2)n[nH]1	5.26 µM (active)	–

SMILES	Potency	viability, percent of control
CCn1nnc2c(N3CCOCC3)nc(-c3ccc(NC(=O)Nc4ccc(C(=O)N5CCN(C)CC5)cc4)cc3)nc21	0.0235 µM (active)	–
COc1ccc(-n2nc(C(N)=O)c3c2C(=O)N(c2ccc(N4CCCCC4=O)cc2)CC3)cc1	inactive	–
CCCCc1nc2cc(C=CC(=O)NO)ccc2n1CCN(CC)CC	2.64 µM (active)	–
CC[C@@H]1C(=O)N(C)c2cnc(Nc3ccc(C(=O)NC4CCC(N5CCN(CC6CC6)CC5)CC4)cc3OC)nc2N1C(C)C (stereo not given in full)	0.0418 µM (active)	–
C[C@@H](Oc1cc(-n2cnc3ccc(CN4CCN(C)CC4)cc32)sc1C(N)=O)c1ccccc1C(F)(F)F	0.0372 µM (active)	–
O=C(c1cncc(Br)c1)N1CCC(N2CCCC2)CC1	inactive	–
Cc1cnc(Nc2ccc(F)cc2Cl)nc1-c1c[nH]c(C(=O)N[C@H](CO)c2cccc(Cl)c2)c1	16.6 µM (active)	–
CC(C)CC(=O)Nc1n[nH]c2c1CN(C(=O)C1CCN(C)CC1)C2(C)C	0.833 µM (active)	–
C=CC(=O)Nc1cccc(Oc2nc(Nc3ccc(N4CCN(C)CC4)cc3)ncc2Cl)c1	5.9 µM (active)	–
COc1ccc(CC2SC(=O)NC2=O)cc1C(=O)NCc1ccc(C(F)(F)F)cc1 (stereo not given)	inactive	–
Cc1c(NC(=O)OC[C@@H]2COCCN2)cn2ncnc(Nc3ccc4c(cnn4Cc4cccc(F)c4)c3)c12	1.32 µM (active)	–
CC(C)c1cnn2c(NCc3ccccc3)cc(N[C@@H](CO)[C@H](O)CO)nc12	0.235 µM (active)	–
O=C(O)[C@H](Cc1c[nH]c2ccccc12)N1C(=O)c2ccccc2C1=O	inactive	–
O=C(Nc1cc(C(F)(F)F)cc(C(F)(F)F)c1)c1cc(Cl)ccc1O	0.662 µM (active)	–
O=C(c1ccc(Nc2nccc(-c3cc4ccccc4s3)n2)cc1)N1CCC(N2CCCC2)CC1	3.72 µM (active)	–
COc1ccc(F)c(F)c1C(=O)c1cnc(NC2CCN(S(C)(=O)=O)CC2)nc1N	1.87 µM (active)	–
CCc1c2c(nc3ccc(O)cc13)-c1cc3c(c(=O)n1C2)COC(=O)[C@]3(O)CC	0.526 µM (active)	–
CC1(C)O[C@@H]2C[C@@H]3[C@H]4C[C@@H](F)C5=CC(=O)C=C[C@]5(C)[C@@]4(F)[C@@H](O)C[C@]3(C)[C@]2(C(=O)CO)O1	inactive	–
N#CCNC(=O)c1ccc(-c2ccnc(Nc3ccc(N4CCOCC4)cc3)n2)cc1	13.2 µM (active)	–
CN(C)CC=CC(=O)Nc1cc2c(Nc3ccc(F)c(Cl)c3)ncnc2cc1O[C@H]1CCOC1	8.33 µM (active)	–
